Screening data deposited in PubChem by National Center for Advancing Translational Sciences (NCATS).
Pf growth 48h: Primary qHTS for delayed death inhibitors of the malarial parasite plastid, 48 hour incubation. P. falciparum luciferase growth in erythrocytes, 48 h. Potency, µM (series often up to 28.7 µM), without a hit: top-dose activity change, negative = inhibition, usual class: inhibitors. 310,000 compounds, 5.9% hits; further: potency means the concentration at half of the fitted maximal effect
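Compounds are pin-transferred into medium, infected erythrocytes (2% hematocrit, 0.1% parasitemia final) are added, and plates sit one parasite generation at 37 C in 5% CO2. Detection reagent is then added and luminescence measured.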
Pf growth 96h: Primary qHTS for delayed death inhibitors of the malarial parasite plastid, 96 hour incubation. Potency, µM (doses to about 28.7 µM), for inactives: top-dose activity change, negative = inhibition, hits mostly inhibitors. P. falciparum luciferase reporter growth, 96 h. 320,000 compounds, 6.9% hits. AID 504834, 2011; further: potency means the concentration at half of the fitted maximal effect
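Two parasite generations (96 h, 37 C, 5% CO2) of compound exposure in infected erythrocytes (0.05% parasitemia, 2% hematocrit). Luciferase-reporter P. falciparum; decreased luminescence indicates inhibited growth, aimed at apicoplast-acting delayed death.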
HCMV antiviral: qHTS Assay for inhibitors of the human cytomegalovirus (HCMV); HFF cells, HCMV-luciferase reporter, 72 h; hits give low values; activity change, negative = inhibition, % at 57.5 µM; 410,000 compounds, 4.5% hits; AID 1259415, 2018; in the data active means activity change below about -60%; inconclusive means no clear call, values can overlap the other calls; inactive means above about -39%
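Screen run at 2 compound doses on HFFs infected with reporter HCMV, MOI 1 PFU/cell. Luciferase activity from cell lysates at 72 h post infection gave inhibition relative to buffer-only and Salinomycin wells.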
HCV inhibitor: qHTS Assay for Inhibitors of Hepatitis C Virus (HCV); Huh7.5.1 HCVcc-Cre infection, luciferase reporter, 44 h; Potency, µM (highest dose often 41.8 µM), without a hit: at the top dose activity change, negative = inhibition, hits mostly inhibitors; 340,000 compounds, 3.4% hits; AID 651820, 2012; further: potency means the concentration at half of the fitted maximal effect
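Reporter virus HCVcc-Cre (~0.5 moi) infects cells exposed to compound; seeding density 1,000 cells/well with 4 h settling beforehand. Luminescence, 15 sec read, taken 44 h post-infection following a 15 min RT substrate incubation.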
LASV entry inh: qHTS for Inhibitors of binding or entry into cells for Lassa Virus | Lassa virus pseudotype entry inhibition, cell reporter | 300,000 compounds, 1.2% hits | Potency, µM (top dose mostly 37.9 µM), for inactives: at the highest dose activity change, negative = inhibition, usual class: inhibitors; calls by dose curve; tested in HEK293 cells; further: potency means the concentration at half of the fitted maximal effect; nearly all actives have a fitted effect of over 50% in size
Marburg entry inh: qHTS for inhibitors of binding or entry into cells for Marburg Virus; Potency, µM (top dose mostly 37.8 µM), without a hit: at the top dose activity change, negative = inhibition, usual class: inhibitors; Marburg virus pseudotyped entry inhibition, cell reporter; 300,000 compounds, 1.8% hits; calls by dose curve; tested in HEK293 cells; further: potency means the concentration at half of the fitted maximal effect
* marks the source's active call; other numbers are inactive results; ? = inconclusive; . = no result shown; ! = not confirmed by another sample; [ ] = another dose, or the depositor's remark. Compounds with a hit are over-represented: about 14% of the library has one in this group of screens. Unless noted, the call rests on the fitted dose curve; in most records, active means well fitted inhibition curve with a large enough effect; inconclusive means small, poorly fitted or top-dose-only effect, or another doubt; inactive means no such curve, though single readings can be large or run the other way. On the % scale 0 is the no-effect control and ±100 the full control effect.

SMILES | Pf growth 48h | Pf growth 96h | HCMV antiviral | HCV inhibitor | LASV entry inh | Marburg entry inh
Cc1cc(NC(=O)CSc2ccccc2)no1 | 11% | . | -102* | 9% | 16% | ?
Cc1cc(N2CCCCC2)nc2ccc(NC(=O)c3cccc(Cl)c3)cc12 | . | . | -62* | . | 4%[46.1 µM] | .
O=C(COc1cc(Cl)ccc1Cl)Nc1nnc(C2CC2)s1 | 6% | 9% | -34 | 5% | -6% | -2%
CCN(c1ccccc1)S(=O)(=O)c1cc(C(=O)NCc2ccco2)ccc1C | 12µM* | 13µM* | 0 | ? | . | .
CN(C)c1ccc(/C=C/c2cc[n+](C)cc2)cc1 | . | ? | -101* | 1.8µM* | ? | ?
O=C(Nc1ccc(Oc2nnc(-c3ccccc3)c3ccccc23)cc1)c1ccccc1 | 10µM* | -7% | -60* | -8% | 3% | ?
O=C(Nc1cccc(S(=O)(=O)N2CCCCC2)c1)c1ccc(S(=O)(=O)C(F)F)cc1 | ? | ? | -64* | ? | ? | 4.5µM*
Cc1cccc(N/C=C/C(=O)c2cccs2)c1C | 168% | 4.7µM* | 35 | ? | ? | ?
O=C(NCc1ccc2c(c1)OCO2)c1ccc2c(c1)N(Cc1c(F)cccc1Cl)C(=O)CS2 | 12µM* | -77% | -78* | ? | ? | ?
CCCCN(Cc1cccs1)S(=O)(=O)c1ccc(-c2ccc(=O)[nH]n2)s1 | ? | 23% | -68* | -22% | 0%[46.1 µM] | -3%[46.1 µM]
COc1cccc(OCCNC(=O)c2cc([N+](=O)[O-])cc([N+](=O)[O-])c2)c1 | ? | 9% | 72 | -3% | 10% | -19%[46.1 µM]
CCc1noc(C)c1C(=O)Nc1cc(S(=O)(=O)N2CCOCC2)ccc1OCC(F)(F)F | -1% | -9% | -14 | ? | -24% | 0%[46.1 µM]
COCCN1C(=O)CC[C@@]23C1=NC(C(=O)OC)=C(C(=O)OC)[C@@H]2N(CC=C(C)C)c1ccccc13 | . | . | . | . | . | -14%[14.2 µM]
O=C(CC(=O)Nc1ccc(Cl)cc1)N/N=C\c1cccc(F)c1 | 2% | 10µM* | 13 | 26% | . | 12%[46.1 µM]
CCOc1ccc(NC(=S)N2CCC(NC(=O)C3CCCCC3)CC2)cc1 | 30% | -3% | -40 | -3% | 10% | 6%[46.1 µM]
Cc1cccc(C)c1-n1nnnc1C(c1cc2ccccc2o1)N1CCC(n2c(=O)[nH]c3ccccc32)CC1 (stereo not drawn) | . | . | -67* | . | . | .
CC(C)(C)n1nnnc1C(c1cc2ccccc2o1)N1CCCCC1 (stereo not drawn) | . | . | -17 | . | . | .
CN1CCC(=C(c2ccccc2)c2ccc(Br)cc2)CC1 | . | . | ? | 8.9µM* | . | .
O=C(Nc1cccc(C(F)(F)F)c1)c1csc([C@@H]2C[C@H](O)[C@@H](CO)O2)n1 | . | . | -15 | . | . | .
Cc1nc(NC2=NCN(CCc3ccccc3)CN2)nc2c(C)cccc12 | . | . | . | . | . | 1%
COCCCN1C(=O)C(=O)/C(=C(/O)c2ccc(OC)cc2)C1c1cccc(OC)c1 (stereo not drawn) | -3% | 25% | -102* | 13% | 12% | -1%
CN1CCN(C2=Nc3cc(Cl)ccc3Nc3ccccc32)CC1 | 17µM* | ? | ? | 0%[8.37 µM] | -14% | 13µM*!
Cc1cccc2sc(N(CCN(C)C)C(=O)c3cc(Cl)sc3Cl)nc12 | 21% | 27% | -8 | 5% | 6% | 16%
COc1cccc(OC)c1OCC(=O)Nc1ccc(S(=O)(=O)N2CCCC2)cc1 | . | . | -25 | 8.9µM* | . | .
Cc1cc(C)c[n+](C(C)C(=O)c2ccc(-c3ccccc3)cc2)c1 (stereo not drawn) | 1.3µM* | 28% | -99* | -10% | -21% | ?
SMILES | Pf growth 48h | Pf growth 96h | HCMV antiviral | HCV inhibitor | LASV entry inh | Marburg entry inh
CCOC(=O)C1=C(C)N=c2s/c(=C\c3cc(OC)c(OC)c(OC)c3)c(=O)n2C1/C=C/c1ccccc1 (stereo not drawn) | 15µM* | 2.1µM* | 19 | ? | ? | -1%
CN(C)c1ccc(/C=N/N=C/c2ccccc2O)cc1 | 79% | 197% | -11 | 14% | ? | 5.6µM*
Cc1cc(O)c(C(c2ccc(F)cc2)N2CCN(c3ccccc3)CC2)c(=O)n1Cc1ccco1 (stereo not drawn) | . | . | 22 | . | 6%[46.1 µM] | .
Cn1c(=O)cc(OCC(=O)NCc2ccc(F)cc2Cl)c2ccccc21 | . | . | 7 | . | ? | 12%[46.1 µM]
O=C(NNc1nc(=O)c2cccnc2s1)c1ccccc1O | ? | 8% | 14 | 3.2µM* | ? | 11%[46.1 µM]
Cc1ccc(S(=O)(=O)N2CCN(C(=O)C3COc4ccccc4O3)CC2)cc1C (stereo not drawn) | ? | . | -25 | . | -20%[14.3 µM] | -9%
O=C(Cc1ccc(-c2ccccc2)cc1)NCCS(=O)(=O)N1CCN(c2cccc(Cl)c2)CC1 | . | . | -26 | . | 0%[46.1 µM] | .
Cc1ccc(S(=O)(=O)N2CCCCC2)cc1C(=O)NCc1ccc(S(N)(=O)=O)cc1 | . | . | ? | 6% | 0% | -5%
C=CCn1c(SCC(=O)Nc2cc(C)nn2-c2ccccc2)nnc1C1CCCCC1 | -15% | 12µM* | -7 | ? | -2% | 1%
COc1ccc(/C=N/n2c(SC)nnc2-c2ccccc2)c(OC)c1OC | ? | -21% | ? | ? | 3.5µM* | 5µM*
CCOc1ccc2nc(NC(=O)CSc3cn[nH]n3)sc2c1 | 84% | -25% | 90 | ? | ? | ?
CC1CCC(N2CC(=O)N(C3CCCC3)C(c3ccc(Cl)cc3)C2=O)CC1 (stereo not drawn) | . | . | -13 | . | 28%[46.1 µM] | .
COc1ccc(S(=O)(=O)N(C)CC(=O)NCCc2ccccc2)cc1OC | ? | 15µM* | -17 | -21% | . | .
O=C(CCCOc1ccccc1)N1CCN(S(=O)(=O)c2ccc(Cl)cc2)CC1 | 12µM* | 9% | -17 | -8% | -22% | -9%
CC#C[C@@H](CC)c1ccc2ccn(C)c2c1 | ? | ? | -11 | 7% | . | .
O=C(NCc1ccncc1)[C@@H]1CCCN1C(=O)[C@@H]1CCCN1C(=O)c1ccccc1 | . | . | -4 | . | . | .
CC12CCC(=O)N1C(C(=O)Nc1nc(-c3ccccc3Cl)cs1)CS2 (stereo not drawn) | ? | ? | 2 | 10µM* | -19% | ?
